A number with no mark means an inactive call. Inconclusive results are not listed. Calls of active or inactive are those of the source. Unless noted, calls follow the shape of the full dose curve.

Assay [1] is described as follows: Nuclear factor erythroid 2-related factor 2/antioxidant responsive element (Nrf2/ARE) small molecule agonists: qHTS cell viability counter screen in human keratinocytes (AID 1919968; active = well fitted curve in the direction sought with a large enough effect in the repeat runs; an effect the other way counts as inactive or inconclusive; also: nearly all actives have a fitted effect of over 55% in size; also: potency is read from the fitted curve at half-maximal effect). The essentials:
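CellTiter-Fluor fluorescence, read 1 h after reagent, gave viability in the same wells as the ARE-luciferase assay. KeratinoSens cells (1,500/well) had 23 h compound exposure at 37 C/5% CO2 following 5 h plating.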
In general terms: qHTS replaces the single test concentration by a dilution series.

Assay [2] is described as follows: Nuclear factor erythroid 2-related factor 2/antioxidant responsive element (Nrf2/ARE) small molecule agonists: luciferase reporter gene qHTS assay in human keratinocytes (AID 1919969; also: nearly all actives have a fitted effect of over 35% in size). (A reporter such as luciferase makes a cellular process visible.)
For assay [3], the target named is Gonadotropin-releasing hormone receptor (Homo sapiens) (UniProt P30968). The assay can be described thus: Human gonadotropin-releasing hormone receptor (GnRHR) small molecule agonists, calcium flux assay in GnRHR-HEK293 cells (AID 1920063). Also: nearly all actives have a fitted effect of over 35% in size. In short, it runs like this:
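Agonist mode: compounds at 15 concentrations, in triplicate, went onto calcium dye-loaded GnRHR-HEK293 cells. Intracellular calcium was then followed as 480/540 nm fluorescence at 1 s intervals over 3 min.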
Background: Calcium assays in cells follow changes in intracellular calcium, usually with a dye or a luminescent sensor.

For assay [4], the target named is KiSS-1 receptor (Homo sapiens) (UniProt Q969F8). The assay can be described thus: Human kisspeptin (KISS1R) small molecule agonists, calcium flux assay in KISS1R-HEK293 cells (AID 1920064; active = well fitted curve in the direction sought with a large enough effect in the repeat runs; an effect the other way counts as inactive or inconclusive). In short, it runs like this:
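Agonist mode: intracellular calcium rise tracked at 1 s intervals over 3 min (480/540 nm) immediately after compound addition to dye-loaded KISS1R-HEK293 stable cells. Each compound tested at 15 concentrations in triplicate.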

Assay [5] is described as follows: G protein-coupled receptor (GPCR) small molecule agonists, calcium flux assay: HEK293 wild type cell line counter screen (AID 1920065). The essentials:
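Calcium flux counter screen: compound added in agonist mode at 15 concentrations in triplicate to dye-loaded parental HEK293 cells. Fluorescence (480/540) read kinetically for 3 min; ATP served as positive control.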

Assay [6] in a line: p53 small molecule agonists, cell-based qHTS assay with rat liver microsomes (AID 1963578). The essentials:
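Quantitative HTS of the Tox21 10K library: p53RE-bla cells, rat liver microsomes plus NADPH at 0.5 mg/mL final each, 16 h at 37 C, beta-lactamase fluorescence detection.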

Assay [7] can be described thus: p53 small molecule agonists, cell-based qHTS assay with human liver microsomes: qHTS cell viability counter screen (AID 1963579). Also: nearly all actives have a fitted effect of over 45% in size. In short, it runs like this:
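Viability of p53RE-bla cells is measured as CellTiter-Glo luminescence following a 16 h, 37 C incubation with compound, liver microsomes from human donors and NADPH.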

Assay [8] is described as follows: p53 small molecule agonists, cell-based qHTS assay with rat liver microsomes: qHTS cell viability counter screen (AID 1963580). Also: nearly all actives have a fitted effect of over 45% in size. In short, it runs like this: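 Cytotoxicity counter screen: intracellular ATP measured by CellTiter-Glo luminescence in the same wells as the beta-lactamase reporter read, on HCT-116 p53RE-bla cells exposed 16 h at 37 C to compounds with rat liver microsomes and NADPH, each 0.5 mg/mL final.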

Assay [9] can be described thus: p53 small molecule agonists, cell-based qHTS assay: qHTS cell viability counter screen (AID 1963581). Also: nearly all actives have a fitted effect of over 45% in size. In short, it runs like this: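 Counter screen read by CellTiter-Glo luminescence (ATP content, 30 min at room temperature), run in the same wells as the beta-lactamase reporter read. HCT-116 p53RE-bla cells saw compounds for 16 h at 37 C.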
Assay [10] can be described thus: p53 small molecule agonists, cell-based qHTS assay (AID 1963582; active = well fitted activation curve with a large enough effect in the signal ratio in the repeat runs, not every such curve was filed as active; the % refers to the signal ratio). In short, it runs like this:
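Read-out is beta-lactamase FRET fluorescence after 2 h at room temperature with LiveBLAzer B/G substrate. p53 response element-bla cells were treated 16 h at 37 C with compounds in DMSO, added 5 h after seeding.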

For assay [11], the target named is Muscarinic acetylcholine receptor M1 (Homo sapiens) (UniProt P11229). Nature of the assay: Cholinergic receptor muscarinic 1 (CHRM1) small molecule antagonists, cell-based qHTS assay (AID 1963588). Also: nearly all actives have a fitted effect of over 40% in size. The essentials:
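Compounds were tested at 15 concentrations in three independent runs. Dye-loaded CHRM1-CHO cells were exposed 5 min at room temperature before stimulation by acetylcholine added at 50nM. Intracellular calcium was read kinetically on FDSS for 3 min.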

Assay [12] has the same target. The assay can be described thus: Cholinergic receptor muscarinic 1 (CHRM1) small molecule agonists, cell-based qHTS assay (AID 1963589). Also: nearly all actives have a fitted effect of over 35% in size. The essentials: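 Agonist-mode calcium-flux screen: compounds at 15 concentrations, three independent runs, were pin-transferred onto dye-loaded human CHRM1-CHO cells. Fluorescence was then recorded kinetically every second over minutes.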

The nature of assay [13]: cAMP Responsive Elements (CRE) small molecule agonists, cell-based qHTS assay (AID 1963590). The essentials:
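Agonist mode: compound added to CRE-bla HEK 293T cells (2,000/well, 18 h after plating) for 3 h at 37 C/5% CO2. Reporter activity detected via FRET beta-lactamase substrate, 2 h room-temperature loading.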

Assay [14] in a line: cAMP Responsive Elements (CRE) small molecule antagonists, cell-based qHTS assay (AID 1963591; active = well fitted inhibition curve with a large enough effect in the signal ratio in the repeat runs, not every such curve was filed as active; the % refers to the signal ratio). The essentials: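 Antagonist mode: compounds are added alongside the adenylyl cyclase activator NKH477 (0.25 uM final) to CRE-bla HEK293T cells for 3 h. LiveBLAzer FRET substrate, 2 h at room temperature, reports bla expression.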
Assay [15] concerns the target Beta-2 adrenergic receptor (Homo sapiens) (UniProt P07550). Nature of the assay: Adrenergic beta2 receptor (ADRB2) small molecule antagonists, cell-based qHTS assay (AID 1963592). Also: series mostly up to about 92 µM; nearly all actives have a fitted effect of over 50% in size. In short, it runs like this:
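Assay format: CHO-ADRB2 cells, 18-20hr seeding at 37C/5% CO2, then compound plus 1nM isoproterenol agonist mix for 0.5hr RT. Homogeneous time-resolved fluorescence cAMP detection after 1hr, expressed as 665/615 nm ratio.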

For assay [16], the target named is D(2) dopamine receptor (Homo sapiens) (UniProt P14416). Nature of the assay: Dopamine D2 receptor (DRD2) small molecule agonists, cell-based qHTS assay (AID 1963594). Also: nearly all actives have a fitted effect of over 35% in size. The essentials: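 HEK293 cells stably expressing human DRD2, pre-treated with PDE inhibitor Ro20-1724 (0.1 mM final) and compound 10 min at room temperature, then stimulated with NKH477 (200nM […]) for 30 min. cAMP read by HTRF (665/620 nm).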
D(2) dopamine receptor (Homo sapiens), sequence (P14416 whole entry, looked up): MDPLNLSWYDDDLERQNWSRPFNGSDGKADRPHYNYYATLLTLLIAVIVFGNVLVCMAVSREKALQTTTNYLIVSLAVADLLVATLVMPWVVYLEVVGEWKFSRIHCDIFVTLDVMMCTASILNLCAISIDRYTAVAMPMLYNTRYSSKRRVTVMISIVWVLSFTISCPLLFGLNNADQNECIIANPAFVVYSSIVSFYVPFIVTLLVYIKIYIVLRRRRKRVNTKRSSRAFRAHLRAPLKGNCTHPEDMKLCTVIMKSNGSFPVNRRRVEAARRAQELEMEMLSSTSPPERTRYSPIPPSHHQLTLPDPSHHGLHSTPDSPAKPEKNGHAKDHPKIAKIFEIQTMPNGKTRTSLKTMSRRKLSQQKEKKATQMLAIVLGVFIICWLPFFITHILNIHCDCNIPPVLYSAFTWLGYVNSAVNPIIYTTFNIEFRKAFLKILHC

For assay [17] the target is unchanged. Nature of the assay: Dopamine D2 receptor (DRD2) small molecule antagonists, cell-based qHTS assay (AID 1963595; active = well fitted inhibition curve with a large enough effect in the signal ratio in the repeat runs, with a control signal flat; the % refers to the signal ratio). The essentials:
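In this cell-based antagonist screen, compounds act for 10 min at room temperature before a 30 min challenge with 12 nM quinpirole and 200 nM NKH477. cAMP is quantified by HTRF competition in DRD2-HEK293 cells containing 0.1 mM Ro20-1724.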

In assay [18] the target is 5-hydroxytryptamine receptor 2A (Homo sapiens) (UniProt P28223). The assay can be described thus: 5-hydroxytryptamine receptor 2A (HTR2A) small molecule antagonists, cell-based qHTS assay (AID 1963586). Also: nearly all actives have a fitted effect of over 45% in size. The essentials: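 CHO cells stably expressing human HTR2A were plated for 18 h at 37 C, then loaded with calcium dye for 1 h. Compounds were preincubated 5 min at room temperature before DOI (4 nM solution) was added. Kinetic fluorescence was read for 3 min.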
5-hydroxytryptamine receptor 2A (Homo sapiens), sequence (P28223 whole entry, looked up): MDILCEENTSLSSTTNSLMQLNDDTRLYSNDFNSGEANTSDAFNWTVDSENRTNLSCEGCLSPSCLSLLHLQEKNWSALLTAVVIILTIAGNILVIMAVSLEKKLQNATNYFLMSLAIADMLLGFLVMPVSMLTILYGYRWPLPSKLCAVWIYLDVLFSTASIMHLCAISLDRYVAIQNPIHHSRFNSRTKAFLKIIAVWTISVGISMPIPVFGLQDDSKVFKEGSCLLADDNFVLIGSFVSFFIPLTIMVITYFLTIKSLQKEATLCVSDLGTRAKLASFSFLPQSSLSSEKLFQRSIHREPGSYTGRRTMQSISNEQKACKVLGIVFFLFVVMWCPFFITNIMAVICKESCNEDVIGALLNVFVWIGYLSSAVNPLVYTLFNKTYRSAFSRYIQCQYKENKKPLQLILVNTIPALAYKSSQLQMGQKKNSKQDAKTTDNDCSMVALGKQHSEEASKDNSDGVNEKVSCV

Assay [19] has the same target. The assay can be described thus: 5-hydroxytryptamine receptor 2A (HTR2A) small molecule agonists, cell-based qHTS assay (AID 1963587). Also: nearly all actives have a fitted effect of over 30% in size. The essentials: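 CHO cells stably expressing human HTR2A, plated 18 h, loaded with calcium dye 1 h at 37 C. Agonist mode: compounds added and intracellular calcium fluorescence recorded kinetically for 2 min at 1 sec intervals.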

The target of assay [20] is Beta-2 adrenergic receptor (Homo sapiens) (UniProt P07550). Nature of the assay: Adrenergic beta2 receptor (ADRB2) small molecule agonists, cell-based qHTS assay (AID 1963593).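 Also: CHO cells stably overexpressing human ADRB2.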 In short, it runs like this: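 CHO cells stably over-expressing ADRB2 were plated overnight at 37C, then dosed with compounds plus a stimulation mix containing 100uM IBMX and 25uM Ro-20-1724 for 0.5hr at room temperature. cAMP was measured by HTRF competition, 1hr.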
Beta-2 adrenergic receptor (Homo sapiens), sequence (P07550 whole entry, looked up): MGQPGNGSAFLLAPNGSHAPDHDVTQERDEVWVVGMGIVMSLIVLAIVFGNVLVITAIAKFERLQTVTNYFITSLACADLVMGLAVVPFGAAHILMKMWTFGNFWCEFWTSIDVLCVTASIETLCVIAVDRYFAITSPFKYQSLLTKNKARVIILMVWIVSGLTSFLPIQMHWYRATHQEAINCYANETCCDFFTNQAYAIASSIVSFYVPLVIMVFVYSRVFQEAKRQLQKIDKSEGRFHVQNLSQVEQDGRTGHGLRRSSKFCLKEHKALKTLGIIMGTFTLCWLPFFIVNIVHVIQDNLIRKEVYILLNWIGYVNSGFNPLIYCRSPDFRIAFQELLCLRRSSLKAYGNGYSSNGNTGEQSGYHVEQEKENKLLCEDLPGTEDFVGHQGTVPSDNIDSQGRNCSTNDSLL
% is scaled to controls: 0 for no effect and ±100 for the full control effect.

KiSS-1 receptor (Homo sapiens), sequence (Q969F8 whole entry, looked up): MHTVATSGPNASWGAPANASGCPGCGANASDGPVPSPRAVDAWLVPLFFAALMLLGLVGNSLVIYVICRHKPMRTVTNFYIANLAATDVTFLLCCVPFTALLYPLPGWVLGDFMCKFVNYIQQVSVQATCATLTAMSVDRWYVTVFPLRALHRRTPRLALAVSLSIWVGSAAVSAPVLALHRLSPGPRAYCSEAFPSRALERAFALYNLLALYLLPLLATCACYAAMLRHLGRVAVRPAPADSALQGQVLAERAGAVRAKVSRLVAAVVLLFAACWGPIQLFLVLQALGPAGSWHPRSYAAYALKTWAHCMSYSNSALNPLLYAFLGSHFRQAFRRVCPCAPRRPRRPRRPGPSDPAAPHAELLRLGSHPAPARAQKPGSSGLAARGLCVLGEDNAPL
Gonadotropin-releasing hormone receptor (Homo sapiens), sequence (P30968 whole entry, looked up): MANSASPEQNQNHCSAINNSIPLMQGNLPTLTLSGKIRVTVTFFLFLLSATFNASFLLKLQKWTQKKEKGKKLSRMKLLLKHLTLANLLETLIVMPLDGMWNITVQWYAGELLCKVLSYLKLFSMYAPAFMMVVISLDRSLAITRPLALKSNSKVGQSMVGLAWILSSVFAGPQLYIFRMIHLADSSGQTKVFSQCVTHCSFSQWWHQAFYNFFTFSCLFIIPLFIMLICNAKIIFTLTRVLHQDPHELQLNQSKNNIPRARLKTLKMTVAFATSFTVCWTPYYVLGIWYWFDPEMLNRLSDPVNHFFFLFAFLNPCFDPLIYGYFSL
Muscarinic acetylcholine receptor M1 (Homo sapiens), sequence (P11229 whole entry, looked up): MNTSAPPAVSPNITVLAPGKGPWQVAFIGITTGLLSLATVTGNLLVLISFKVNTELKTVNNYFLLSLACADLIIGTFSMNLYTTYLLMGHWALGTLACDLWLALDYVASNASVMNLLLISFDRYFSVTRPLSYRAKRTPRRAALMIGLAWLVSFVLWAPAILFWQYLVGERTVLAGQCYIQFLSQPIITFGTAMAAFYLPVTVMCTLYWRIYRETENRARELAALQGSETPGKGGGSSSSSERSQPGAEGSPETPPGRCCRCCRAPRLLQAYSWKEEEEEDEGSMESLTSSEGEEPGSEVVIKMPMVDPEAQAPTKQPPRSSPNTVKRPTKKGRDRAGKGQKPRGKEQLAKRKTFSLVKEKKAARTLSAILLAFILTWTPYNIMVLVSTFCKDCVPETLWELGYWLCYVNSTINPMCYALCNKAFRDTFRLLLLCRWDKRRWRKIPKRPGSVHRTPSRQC

For the compound `CCCCCCCCCCCCN1CCOCC1`, the Potency entry in [1], in [2], in assay [3], in assay [6], in assay [7] and in [8] was “inactive” throughout. Also, the Potency result in assay [9], in assay [10], in assay [11], in assay [12], in [13] and in assay [14] was “inactive” throughout. Besides, the Potency result in assay [15], in [16] and in assay [17] was “inactive” throughout. For the same compound, the outcome in assay [4] and in assay [5] was inactive.

With `O=CN1CCCCC1`, the Potency entry in assay [1], in [2], in assay [3], in assay [6], in [7] and in assay [8] was “inactive” throughout. The Potency result in [9], in assay [10], in assay [18], in assay [19], in assay [11] and in assay [12] was “inactive” in each case. Moreover, the Potency result in assay [13], in assay [14], in [15], in assay [16] and in assay [17] was “inactive” throughout. Further, the result in assay [4] and in assay [5] was inactive.

With `NCC[C@H](O)C(=O)N[C@@H]1C[C@H](N)[C@@H](O[C@H]2O[C@H](CN)[C@@H](O)[C@H](O)[C@H]2O)[C@H](O)[C@H]1O[C@H]1O[C@H](CO)[C@@H](O)[C@H](N)[C@H]1O`, the activity change, negative = cytotoxicity in assay [1] is -17.6% [at 0.349 µM]; in assay [7] it was 4.34% [at 0.249 µM]; in assay [8] it was 1.45% [at 0.249 µM]; in assay [9], -9.5% [at 0.249 µM]. The activity, positive = activation in [2] is 1.57% [at 0.349 µM]. Besides, the activity change in assay [3] was -0.191% [at 0.217 µM, hits give high values]. For the same compound, the activation in assay [4] was 0.177% [at 0.29 µM]; in assay [5], 0.401% [at 0.217 µM]; in assay [6] it was -0.443% [at 0.249 µM]; in assay [10], 0.378% [at 0.249 µM]; in assay [13] it was -1.43% [at 0.349 µM]; in assay [20], 21.1% [at 0.349 µM]. For the same compound, in assay [16], the activation was -17.8% [at 0.349 µM]. For the same compound, the activity change, negative = inhibition was -1.04% [at 0.349 µM] in [14], 4.47% [at 0.349 µM] in [15] and -0.368% [at 0.348 µM] in [17].

For `CC(=O)OC(C)c1ccccc1` (configuration not stated), the Potency entry in [1], in [2], in [3], in [6], in assay [7] and in assay [8] was “inactive” in each case. In addition, the Potency result in assay [9], in assay [18], in assay [19], in assay [11], in assay [12] and in assay [15] was “inactive” each time. Also, the Potency result in [16] and in assay [17] was “inactive” in each case. The result in [4] and in assay [5] was inactive.

On to `Cc1cc(C)n(CO)n1`, for which the Potency entry in [1], in assay [2], in [3], in assay [6], in assay [7] and in assay [8] was “inactive” in each case. Also, the Potency entry in assay [10], in assay [18], in [11], in assay [12], in assay [13] and in assay [14] was “inactive” each time. The Potency result in assay [15], in assay [20], in [16] and in assay [17] was “inactive” in each case. The outcome in assay [4] and in [5] was inactive.

As for `O=S(=O)(O)c1ccc(N=Nc2c(O)ccc3ccccc23)cc1`, the Potency in [1] is 61.1 µM (active). In addition, the Potency result in assay [2], in [3], in [6], in assay [7], in assay [8] and in [18] was “inactive” each time. For the same compound, the Potency entry in [19], in assay [11], in assay [12], in assay [15] and in assay [16] was “inactive” in each case. The result in assay [4] and in [5] was inactive.

Consider `O=C(NC(Cc1cc(=O)[nH]c2ccccc12)C(=O)O)c1ccc(Cl)cc1` (configuration not stated), for which the Potency result in [1], in [2], in assay [3], in assay [6], in assay [7] and in assay [8] was “inactive” each time. The Potency result in [10], in assay [19], in assay [11], in assay [12], in [13] and in assay [15] was “inactive” in each case. Further, the Potency entry in assay [16] and in [17] was “inactive” throughout. In addition, the result in [4] and in [5] was inactive.

For `CCCCCCC1CCCC(=O)O1` (configuration not stated), the Potency entry in assay [1], in [2], in [3], in assay [6], in assay [7] and in [8] was “inactive” throughout. For the same compound, the Potency result in assay [9], in [18], in [19], in assay [11], in [12] and in [15] was “inactive” throughout. For the same compound, the Potency result in assay [16] and in assay [17] was “inactive” each time. Moreover, the result in [4] and in [5] was inactive.

For the origin of these results see PubChem BioAssay (Tox21).
